Results reported in PubChem BioAssay AID1159580 (chemical genetic matrix, 2015).
Several values for one entry are separate records, joined by “and”; a condition that tells them apart may be missing. Equal values may be shown once. Among all 5,500 compounds or so, about 2,000 (36%) were called active. Roughly 18% stayed inconclusive and do not appear here. No stated cut-off is given here; in the data, active means normalized growth mostly below about 0.91 (no sharp cut-off); inconclusive means no clear call, values can overlap the other calls; inactive means mostly above about 0.92. The list shows a part of the results.

Assay: chemical genetic growth profiling, strain panel (AID 1159580);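 further: tested at 20 µM; growth read once vehicle control cultures reached saturation at 30 °C; 1 = growth at the plate median or of vehicle wells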
Conditions: S. cerevisiae deletion strains, growth OD

Measured: normalized growth

C=C(C)[C@H]1Cc2c(ccc3c2O[C@@H]2COc4cc(OC)c(OC)cc4[C@@H]2C3=O)O1
inactive: locus YAL013W, strain DEP1, stronger effect = lower value 1.01 | locus YAL021C, strain ccr4, stronger effect = lower value 0.993 | locus YAL026C, strain drs2, stronger effect = lower value 0.962 | locus YAL030W, strain snc1, stronger effect = lower value 0.982 | locus YBL061C, strain skt5, stronger effect = lower value 0.994 | locus YBR021W, strain FUR4, stronger effect = lower value 0.975 | locus YBR023C, strain chs3, stronger effect = lower value 0.962 | locus YBR171W, strain sec66, stronger effect = lower value 0.979 | locus YBR229C, strain ROT2, stronger effect = lower value 1.01 | locus YBR231C, strain swc5, stronger effect = lower value 1 | locus YBR279W, strain paf1, stronger effect = lower value 1.06 | locus YCL011C, strain gbp2, stronger effect = lower value 0.936 | locus YCL016C, strain dcc1, stronger effect = lower value 0.926 | locus YCL029C, strain bik1, stronger effect = lower value 1.03 | locus YCL061C, strain MRC1, stronger effect = lower value 1 | locus YCL069W, strain vba3, stronger effect = lower value 0.997 | locus YCR088W, strain abp1, stronger effect = lower value 1.03 | locus YDL005C, strain med2, stronger effect = lower value 0.99 | locus YDL035C, strain GPR1, stronger effect = lower value 0.956 | locus YDL040C, strain nat1, stronger effect = lower value 0.986 | locus YDL074C, strain BRE1, stronger effect = lower value 0.926 | locus YDL101C, strain DUN1, stronger effect = lower value 0.992 | locus YDL185W, strain tfp1, stronger effect = lower value 1.02 | locus YDL192W, strain arf1, stronger effect = lower value 1.02 | locus YDR001C, strain nth1, stronger effect = lower value 1.01 | locus YDR069C, strain doa4, stronger effect = lower value 0.991 | locus YDR101C, strain arx1, stronger effect = lower value 1 | locus YDR137W, strain rgp1, stronger effect = lower value 0.853 | locus YDR159W, strain sac3, stronger effect = lower value 0.984 | locus YDR162C, strain NBP2, stronger effect = lower value 0.966 | locus YDR195W, strain ref2 1.13 | locus YDR297W, strain sur2, stronger effect = lower value 0.966 | locus YDR318W, strain mcm21, stronger effect = lower value 1 | locus YDR334W, strain swr1, stronger effect = lower value 1.04 | locus YDR335W, strain msn5, stronger effect = lower value 1 | locus YDR388W, stronger effect = lower value 1.01 | locus YDR392W, strain spt3, stronger effect = lower value 0.762 | locus YDR502C, strain sam2, stronger effect = lower value 1 | locus YEL003W, strain gim4, stronger effect = lower value 0.981 | locus YEL037C, strain rad23, stronger effect = lower value 1.02 | locus YEL061C, strain CIN8 (second series), stronger effect = lower value 1.03 | locus YEL061C, strain CIN8, stronger effect = lower value 1 | locus YER015W, strain faa2, stronger effect = lower value 0.982 | locus YER016W, strain bim1, stronger effect = lower value 0.986 | locus YER111C, strain swi4, stronger effect = lower value 1.02 | locus YER155C, strain BEM2 (second series), stronger effect = lower value 1.07 | locus YER155C, strain BEM2, stronger effect = lower value 1 | locus YER167W, strain BCK2, stronger effect = lower value 0.966 | locus YFR010W, strain ubp6, stronger effect = lower value 1.01 | locus YGL078C, strain dbp3, stronger effect = lower value 1.01 | locus YGL086W, strain mad1, stronger effect = lower value 0.993 | locus YGL167C, strain pmr1, stronger effect = lower value 0.97 | locus YGL173C, strain kem1, stronger effect = lower value 0.98 | locus YGL227W, strain vid30, stronger effect = lower value 1.01 | locus YGL240W, strain doc1, stronger effect = lower value 0.999 | locus YGL248W, strain PDE1, stronger effect = lower value 0.993 | locus YGL253W, strain hxk2, stronger effect = lower value 0.964 | locus YGR135W, strain pre9, stronger effect = lower value 0.996 | locus YGR229C, strain SMI1, stronger effect = lower value 0.924 | locus YGR252W, strain gcn5, stronger effect = lower value 0.914 | locus YHR013C, strain ard1, stronger effect = lower value 1 | locus YHR027C, strain rpn1, stronger effect = lower value 0.975 | locus YHR030C, strain SLT2, stronger effect = lower value 1.01 and 0.915 | locus YHR079C, strain IRE1 (second series), stronger effect = lower value 1.02 | locus YHR079C, strain IRE1, stronger effect = lower value 0.95 | locus YHR094C, strain hxt1, stronger effect = lower value 1.02 | locus YHR129C, strain ARP1, stronger effect = lower value 1.01 | locus YHR142W, strain chs7, stronger effect = lower value 0.972 | locus YHR200W, strain rpn10, stronger effect = lower value 0.996 | locus YIL066C, strain RNR3, stronger effect = lower value 0.968 | locus YIL073C, strain SPO22, stronger effect = lower value 1.04 | locus YIL125W, strain kgd1, stronger effect = lower value 1.01 | locus YIR030C, strain dcg1, stronger effect = lower value 1.02 | locus YJL092W, strain hpr5, stronger effect = lower value 1.01 | locus YJL095W, strain BCK1 (second series), stronger effect = lower value 0.967 | locus YJL095W, strain BCK1, stronger effect = lower value 0.958 and 0.936 | locus YJL115W, strain asf1, stronger effect = lower value 1.02 | locus YJL129C, strain trk1, stronger effect = lower value 0.901 | locus YJL134W, strain LCB3, stronger effect = lower value 1.01 | locus YJL154C, strain vps35, stronger effect = lower value 1 | locus YJL166W, strain qcr8, stronger effect = lower value 0.932 | locus YJL168C, strain set2, stronger effect = lower value 1.04 | locus YJL187C, strain SWE1 (second series), stronger effect = lower value 0.982 | locus YJL187C, strain SWE1, stronger effect = lower value 0.993 | locus YJR043C, strain POL32, stronger effect = lower value 0.973 | locus YJR066W, strain TOR1, stronger effect = lower value 0.851 | locus YJR075W, strain HOC1, stronger effect = lower value 0.983 | locus YKL009W, strain mrt4, stronger effect = lower value 1.03 | locus YKL068W, stronger effect = lower value 1 | locus YKL085W, strain MDH1 (second series), stronger effect = lower value 1 | locus YKL085W, strain MDH1, stronger effect = lower value 1 | locus YKL160W, strain elf1, stronger effect = lower value 0.95 | locus YKL190W, strain CNB1, stronger effect = lower value 1 | locus YKR001C, strain vps1, stronger effect = lower value 0.947 | locus YKR026C, strain gcn3, stronger effect = lower value 1 | locus YKR091W, strain srl3, stronger effect = lower value 0.991 | locus YLL001W, strain dnm1, stronger effect = lower value 0.983 | locus YLL026W, stronger effect = lower value 0.976 | locus YLL041C, strain sdh2, stronger effect = lower value 0.99 | locus YLR027C, strain aat2, stronger effect = lower value 0.978 | locus YLR039C, strain RIC1, stronger effect = lower value 0.936 | locus YLR058C, strain SHM2, stronger effect = lower value 1.01 | locus YLR102C, strain apc9, stronger effect = lower value 1.02 | locus YLR113W, strain HOG1, stronger effect = lower value 0.968 | locus YLR221C, strain rsa3, stronger effect = lower value 0.921 | locus YLR258W, strain gsy2, stronger effect = lower value 0.958 | locus YLR262C, strain YPT6, stronger effect = lower value 0.99 | locus YLR268W, strain sec22, stronger effect = lower value 0.978 | locus YLR320W, strain mms22, stronger effect = lower value 0.891 | locus YLR330W, strain CHS5, stronger effect = lower value 1.02 | locus YLR342W, strain FKS1 (second series), stronger effect = lower value 1.02 | locus YLR342W, strain FKS1, stronger effect = lower value 1.01 | locus YLR357W, strain rsc2, stronger effect = lower value 1.09 | locus YLR370C, strain arc18, stronger effect = lower value 0.975 | locus YLR371W, strain rom2, stronger effect = lower value 1.02 | locus YLR384C, strain iki3, stronger effect = lower value 1.03 | locus YLR418C, strain cdc73, stronger effect = lower value 0.917 | locus YML016C, strain PPZ1, stronger effect = lower value 1.01 | locus YML032C, strain rad52, stronger effect = lower value 1.01 | locus YML120C, strain ndi1, stronger effect = lower value 0.95 | locus YML124C, strain tub3, stronger effect = lower value 1.01 | locus YMR058W, strain fet3, stronger effect = lower value 0.994 | locus YMR078C, strain ctf18, stronger effect = lower value 1.01 | locus YMR125W, strain sto1, stronger effect = lower value 1.05 | locus YMR129W, stronger effect = lower value 1 | locus YMR205C, strain PFK2, stronger effect = lower value 0.929 | locus YMR223W, strain ubp8, stronger effect = lower value 1 | locus YMR231W, strain pep5, stronger effect = lower value 0.983 | locus YMR307W, strain GAS1, stronger effect = lower value 1 | locus YNL067W, strain RPL9B, stronger effect = lower value 0.987 | locus YNL128W, strain TEP1, stronger effect = lower value 0.995 | locus YNL183C, strain NPR1, stronger effect = lower value 0.886 | locus YNL209W, strain ssb2, stronger effect = lower value 0.979 | locus YNL233W, strain BNI4, stronger effect = lower value 0.976 | locus YNL248C, strain rpa49, stronger effect = lower value 1.06 | locus YNL250W, strain rad50, stronger effect = lower value 1.02 | locus YNL271C, strain bni1, stronger effect = lower value 1.02 | locus YNL298W, strain CLA4, stronger effect = lower value 1.01 | locus YNL307C, strain MCK1, stronger effect = lower value 0.962 | locus YNL322C, strain KRE1 (second series), stronger effect = lower value 0.991 | locus YNL322C, strain KRE1, stronger effect = lower value 1 | locus YNR049C, strain mso1, stronger effect = lower value 1.01 | locus YNR052C, strain pop2, stronger effect = lower value 1.01 | locus YOL006C, strain TOP1, stronger effect = lower value 0.944 | locus YOL012C, strain htz1 0.818 | locus YOL147C, strain pex11, stronger effect = lower value 1.03 | locus YOR001W, strain rrp6, stronger effect = lower value 0.967 | locus YOR061W, strain CKA2, stronger effect = lower value 1 | locus YOR069W, strain VPS5, stronger effect = lower value 1 | locus YOR070C, strain gyp1, stronger effect = lower value 0.961 | locus YOR080W, strain dia2, stronger effect = lower value 0.994 | locus YOR083W, strain WHI5, stronger effect = lower value 0.969 | locus YOR106W, strain vam3, stronger effect = lower value 0.974 | locus YOR136W, strain idh2, stronger effect = lower value 1.01 | locus YOR144C, strain elg1, stronger effect = lower value 1 | locus YOR184W, strain ser1, stronger effect = lower value 0.952 | locus YOR231W, strain MKK1, stronger effect = lower value 0.94 | locus YOR265W, strain rbl2, stronger effect = lower value 0.973 | locus YOR270C, strain vph1, stronger effect = lower value 0.853 | locus YOR290C, strain snf2, stronger effect = lower value 0.985 | locus YOR316C, strain cot1, stronger effect = lower value 1.01 | locus YPL051W, strain arl3, stronger effect = lower value 0.963 | locus YPL055C, strain LGE1, stronger effect = lower value 0.942 | locus YPL078C, strain atp4, stronger effect = lower value 1.03 | locus YPL106C, strain sse1, stronger effect = lower value 0.977 | locus YPL240C, strain hsp82, stronger effect = lower value 0.975 | locus YPL241C, strain CIN2, stronger effect = lower value 1.01 | locus YPL256C, strain CLN2, stronger effect = lower value 0.942 | locus YPR119W, strain clb2, stronger effect = lower value 1.01 | locus YPR141C, strain kar3, stronger effect = lower value 1.04 | locus YPR163C, strain tif3, stronger effect = lower value 0.933 | locus YPR167C, strain met16, stronger effect = lower value 1 | strain wtn01, stronger effect = lower value 1.03
active: locus YBR009C, strain hhf1, stronger effect = lower value 0.892 | locus YER110C, stronger effect = lower value 1.11 [resistant] | locus YJL164C, strain tpk1, stronger effect = lower value 0.917 | locus YLR262C, strain YPT6 (second series), stronger effect = lower value 0.83 | locus YNL071W, strain lat1, stronger effect = lower value 0.894
